The structures appear in SMILES notation. “And” between values parts separate entries of the source, which are not always exact repeats. Equal values may be shown once. Compounds without any hit were thinned out: in the full panel of roughly 83,000, 20% have a hit.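 Percent growth is the endpoint: 0 to 100 indicates growth inhibition (40 means 60% inhibition), 0 means no net growth, and negative values indicate cell death.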 The source made the active and inactive calls. The calls were made as follows: active = growth percent below 10; inactive = the rest.

This test deals with MCF7 breast. Description: NCI-60 one-dose screen, 48 h (100 = growth as untreated, 0 = no growth, -100 = all killed). The conditions noted are these: 10 µM unless noted.
As for `c1ccc(-c2cn3c(-c4c[nH]c5ccccc45)csc3n2)cc1`, the growth was 40.3% (inactive). The figure for `O=C(/C=C/c1ccccc1Cl)Nc1ncc(Cc2cc(Cl)ccc2Cl)s1` is 16.6% (inactive). Under `O=C(CCCCCCNC(=O)c1csc(Br)n1)NO` stands 26.7% (inactive); under `CCOC(=O)c1cnc2c(-c3ccc(Cl)c(Cl)c3)cnn2c1`, 82.8% (inactive); under `Cc1csc(/N=C(N)/N=C(\N)c2cccc(Br)c2)n1`, 73.3% (inactive). The figure for `CN1CCN(c2ccc(Nc3nc(NCCNC(=O)c4ccccc4)c4sccc4n3)cc2)CC1` is 25.7% (inactive); for `C#Cc1cc(OC)c(C(=O)Nc2ccc(F)cc2C(=O)Nc2cccc(S(=O)(=O)C(F)(F)F)c2)cn1` it is 13.1% (inactive). As to `CCCN1C=C/C(=C\C(=O)n2ccc3ccccc32)c2ccccc21`, the growth was 64.5% (inactive). The figure for `CNC(=O)c1cc(-n2ccc3cc(NC(=O)Nc4ccc(N5CCN(C)CC5)c(C(F)(F)F)c4)ccc32)ccn1` is -23.9% (active); for `Fc1cc(F)cc(NNC(=S)c2ccccc2)c1` it is 37.5% (inactive); for `CCCCCCCCCCCC(=O)NC(C)(C)C(=O)N1CCCC1C(=O)NC(C)(C)C(=O)NC(C)(C)C(=O)N1CCCC1C(=O)NC(C)(C)C(=O)NC(C)(C)C(=O)N1CCCC1C(=O)NC(C)C(=O)NCCC(=O)NC(C)C(=O)NC(C)(C)C(=O)NC(C)(C)C(=O)NC(C)(C)C(=O)NCCC(=O)NC(C)(C)C(=O)NC(C)(C)C(=O)NC(C)(C)C(=O)NC(C)C(=O)NCCC(=O)O` (stereo not given) it is -81.5% (active). The figure for `CC[C@]12C=CCN3CC[C@@]4(c5ccc(OC)cc5N(C)[C@H]4[C@@](O)(C(=O)OC)[C@@H]1OC(=O)CCN1CCc4ccccc4C1)[C@@H]32` is 82.5% (inactive). Turning to `O=C(CCCCCCNC(=O)C(O)(O)C(F)(F)F)Nc1ccc(-c2ccccc2)cc1`, the growth is 9.59% (active). Regarding `Brc1cccc(-c2cc(-c3cnc4c(c3)OCCO4)n[nH]2)c1`, the growth is 10% (inactive). The figure for `CS(=O)(=O)c1ccc(/C(=N/N=C(N)N)c2ccc(Cl)cc2)cc1` is 32.8% (inactive).

For `CCN1CCN(c2ccc(NC(=O)Nc3ccc4c(ccn4-c4ccnc(C(=O)NC)c4)c3)cc2C(F)(F)F)CC1`, the growth is 5.65% (active). Take `Cc1ccc2c(n1)C(=O)C(Cl)=C(Nc1ccc(C#N)cc1)C2=O`: the growth is 18.7% (inactive). Under `NS(=O)(=O)c1ccc(Nc2nc(Nc3ccccc3)nc(N3N=C(c4ccc(Cl)cc4)CC3c3ccc(Cl)cc3)n2)cc1` (stereo not given) stands 12.8% (inactive); under `COC(=O)c1cccc(NC2=C(Cl)C(=O)c3nc(C)ccc3C2=O)c1`, -35.2% (active). Under `C#CCN(C)CCCOc1ccc(NCc2ccc(/C=C/C(=O)NO)cc2)cc1Cl` stands 10.4% (inactive); under `Cc1nc(N)sc1-c1csc(Nc2ccc(C(F)(F)F)cc2)n1`, 17.3% (inactive).

Turning to `COc1ccc(-c2nc(C#N)c(N3CCC(S(=O)(=O)N4CCOCC4)CC3)o2)cc1`, the growth is 90.7% (inactive). Under `O=C(CCCCCCN1CC(=O)N2[C@@H](c3ccc(Cl)s3)c3[nH]c4ccccc4c3C[C@H]2C1=O)NO` stands 14.7% (inactive); under `C#C[C@]1(O)CC[C@H]2[C@@H]3CC=C4c5sc(N(C)c6ccccc6)nc5CC[C@]4(C)[C@H]3CC[C@@]21C`, 67.3% (inactive). The figure for `COc1ccc(/C=N/NC(=O)c2c(N)nn(C)c2Nc2ccccc2)cc1Oc1ccccc1` is 75.3% (inactive); for `CCOC(=O)c1cccc(NC2=C(Cl)C(=O)C(C)=C(C)C2=O)c1` it is 84.7% (inactive). Under `Cc1ccc(NC(=O)Nc2nc3ccc([N+](=O)[O-])cc3s2)cc1` stands 2.35% (active). Turning to `Oc1[nH]c2ccc(Cl)cc2c1N=Nc1nc(N=Nc2c(O)[nH]c3ccc(Cl)cc23)nc(N2CCOCC2)n1`, the growth is 43.1% (inactive).

For `C[C@H](Nc1ncnc2ccc(-c3cnc(Cl)c(NS(C)(=O)=O)c3)cc12)c1ccccc1`, the growth was 2.5% (active). Under `Brc1ccc(-c2cc(-c3ccc4c(c3)OCCO4)n[nH]2)s1` stands 7.62% (active); under `C/C=C/CC(C)C(O)[C@H](NC(=O)[C@@H]1CCCN1C(=O)[C@](C)(CC)NC(=O)CCCCCCCCC)C(=O)N[C@@](C)(CC)C(=O)N[C@@H](CCC(N)=O)C(=O)N[C@H](CCC(N)=O)C(=O)NC(C)(C)C(=O)NC(C)(C)C(=O)N[C@@H](CCC(N)=O)C(=O)N[C@H](CC(C)C)C(=O)N[C@H](CO)CC(C)C` (stereo not given in full), 51.9% (inactive) and -62.3% (active); under `CC(=C(c1ccc(OCCCN(C)C)cc1)c1ccc(OCCCN(C)C)cc1)c1ccc(Cl)cc1`, 37.9% (inactive). Regarding `CCc1cc2c(cc1Cl)nc1c(=O)[nH]c(=O)nc-1n2CCOCC(C)(C)C`, the growth was 58.2% (inactive).

As to `COc1ccc(/C=N/N=C(/c2ccccc2)c2ccc3nc(-c4ccc(Cl)cc4)[nH]c3c2)cc1`, the growth is 72% (inactive). On to `Cc1[nH]c(C(=O)Nc2ccc(S(=O)(=O)N3CCCCC3)cc2OCCOCCOCCOCCOCCOCCOCCOCCOCCOc2cc(S(=O)(=O)N3CCCCC3)ccc2NC(=O)c2[nH]c(C)c3c2CCCCC3=O)c2c1C(=O)CCCC2`, for which the growth is 11% (inactive). The figure for `Cc1csc(/N=C(N)/N=C(\N)c2cccc(C#N)c2)n1` is 77.7% (inactive); for `CC1(C)CC[C@]23CC[C@]4(C)[C@H](CC[C@@H]5[C@@]6(C)CC[C@H](NCO)C(C)(C)[C@@H]6CC[C@]54C)[C@H]2[C@H]1OC3` it is 1.96% (active). Consider `NC1CC2(CCN(c3cnc(C(=O)Nc4cc(F)cc5cccnc45)cn3)CC2)C1`, for which the growth is 46.2% (inactive). The figure for `COc1ccc(-c2cc(-c3ccc(N4CCOCC4)cc3)n3c(n2)nc2ccccc23)cc1OC` is 90.1% (inactive). Under `CN1CCC[C@]2(C)[C@H]3CC[C@@H]4[C@@H]5[C@H]6OC[C@@]5(CCC6(C)C)CC[C@@]4(C)[C@]3(C)CC[C@H]2C1(C)C` stands 8.03% (active).

The values above are taken from PubChem BioAssay (NCI).
